Hit rate of the full screen: of about 5,500 compounds, about 2,000 (36%) were called active. Roughly 18% stayed inconclusive and do not appear here. Rule as the data show it: active = normalized growth mostly below about 0.91 (no sharp cut-off); inconclusive = no clear call, values can overlap the other calls; inactive = mostly above about 0.92. The list shows a part of the results.
Test: chemical genetic growth profiling, strain panel (AID 1159580);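 also: tested at 20 µM; growth read once vehicle control cultures reached saturation at 30 °C; 1 = growth at the plate median or of vehicle wells; lower values mean less growth of the strain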
Conditions: growth OD

Measured: normalized growth

CC1(C)C(=O)C=C[C@@]2(C)C1CC(=O)[C@@]1(C)C3=CC(=O)O[C@@H](c4ccoc4)[C@]3(C)CCC12 (some centres undefined)
inactive: S. cerevisiae deletion strains, locus YBR021W, strain FUR4, active compounds read low 0.994 | S. cerevisiae deletion strains, locus YBR229C, strain ROT2, active compounds read low 1 | S. cerevisiae deletion strains, locus YCL029C, strain bik1, active compounds read low 0.994 | S. cerevisiae deletion strains, locus YDL035C, strain GPR1, active compounds read low 1.02 | S. cerevisiae deletion strains, locus YDL074C, strain BRE1, active compounds read low 1 | S. cerevisiae deletion strains, locus YDL101C, strain DUN1, active compounds read low 0.997 | S. cerevisiae deletion strains, locus YDL185W, strain tfp1, active compounds read low 1 | S. cerevisiae deletion strains, locus YDL192W, strain arf1, active compounds read low 0.987 | S. cerevisiae deletion strains, locus YDR101C, strain arx1, active compounds read low 0.988 | S. cerevisiae deletion strains, locus YDR162C, strain NBP2, active compounds read low 1.01 | S. cerevisiae deletion strains, locus YDR318W, strain mcm21, active compounds read low 0.993 | S. cerevisiae deletion strains, locus YDR388W, active compounds read low 0.996 | S. cerevisiae deletion strains, locus YDR502C, strain sam2, active compounds read low 0.983 | S. cerevisiae deletion strains, locus YER110C, active compounds read low 0.989 | S. cerevisiae deletion strains, locus YER155C, strain BEM2, active compounds read low 1.01 | S. cerevisiae deletion strains, locus YER167W, strain BCK2, active compounds read low 1 | S. cerevisiae deletion strains, locus YGL078C, strain dbp3, active compounds read low 0.999 | S. cerevisiae deletion strains, locus YGL086W, strain mad1, active compounds read low 1.01 | S. cerevisiae deletion strains, locus YGL248W, strain PDE1, active compounds read low 0.997 | S. cerevisiae deletion strains, locus YGR078C, strain PAC10, active compounds read low 0.997 | S. cerevisiae deletion strains, locus YGR135W, strain pre9, active compounds read low 0.993 | S. cerevisiae deletion strains, locus YGR229C, strain SMI1, active compounds read low 1.01 | S. cerevisiae deletion strains, locus YGR252W, strain gcn5, active compounds read low 0.939 | S. cerevisiae deletion strains, locus YHR079C, strain IRE1 (second series), active compounds read low 0.988 | S. cerevisiae deletion strains, locus YHR094C, strain hxt1, active compounds read low 0.991 | S. cerevisiae deletion strains, locus YHR129C, strain ARP1, active compounds read low 0.998 | S. cerevisiae deletion strains, locus YHR200W, strain rpn10, active compounds read low 0.99 | S. cerevisiae deletion strains, locus YIL066C, strain RNR3, active compounds read low 1.01 | S. cerevisiae deletion strains, locus YIL073C, strain SPO22, active compounds read low 1.04 | S. cerevisiae deletion strains, locus YIL125W, strain kgd1, active compounds read low 0.991 | S. cerevisiae deletion strains, locus YIR030C, strain dcg1, active compounds read low 0.996 | S. cerevisiae deletion strains, locus YJL095W, strain BCK1, active compounds read low 0.988 | S. cerevisiae deletion strains, locus YJL134W, strain LCB3, active compounds read low 1.01 | S. cerevisiae deletion strains, locus YJL168C, strain set2, active compounds read low 0.998 | S. cerevisiae deletion strains, locus YJL187C, strain SWE1 (second series), active compounds read low 0.996 | S. cerevisiae deletion strains, locus YJR043C, strain POL32, active compounds read low 1.01 | S. cerevisiae deletion strains, locus YKL009W, strain mrt4, active compounds read low 1.01 | S. cerevisiae deletion strains, locus YKL068W, active compounds read low 1 | S. cerevisiae deletion strains, locus YKL085W, strain MDH1 (second series), active compounds read low 0.998 | S. cerevisiae deletion strains, locus YKL085W, strain MDH1, active compounds read low 0.998 | S. cerevisiae deletion strains, locus YKR001C, strain vps1, active compounds read low 0.98 | S. cerevisiae deletion strains, locus YLR039C, strain RIC1, active compounds read low 1.02 | S. cerevisiae deletion strains, locus YLR058C, strain SHM2, active compounds read low 1 | S. cerevisiae deletion strains, locus YLR102C, strain apc9, active compounds read low 0.994 | S. cerevisiae deletion strains, locus YLR262C, strain YPT6, active compounds read low 1.04 | S. cerevisiae deletion strains, locus YLR268W, strain sec22, active compounds read low 1 | S. cerevisiae deletion strains, locus YLR330W, strain CHS5, active compounds read low 1 | S. cerevisiae deletion strains, locus YLR371W, strain rom2, active compounds read low 0.988 | S. cerevisiae deletion strains, locus YLR418C, strain cdc73, active compounds read low 0.985 | S. cerevisiae deletion strains, locus YML016C, strain PPZ1, active compounds read low 1 | S. cerevisiae deletion strains, locus YML032C, strain rad52, active compounds read low 0.998 | S. cerevisiae deletion strains, locus YML124C, strain tub3, active compounds read low 0.996 | S. cerevisiae deletion strains, locus YMR078C, strain ctf18, active compounds read low 1.01 | S. cerevisiae deletion strains, locus YMR223W, strain ubp8, active compounds read low 0.983 | S. cerevisiae deletion strains, locus YMR263W, strain SAP30, active compounds read low 0.998 | S. cerevisiae deletion strains, locus YMR307W, strain GAS1, active compounds read low 0.98 | S. cerevisiae deletion strains, locus YNL067W, strain RPL9B, active compounds read low 0.996 | S. cerevisiae deletion strains, locus YNL128W, strain TEP1, active compounds read low 1.02 | S. cerevisiae deletion strains, locus YNL233W, strain BNI4, active compounds read low 1.02 | S. cerevisiae deletion strains, locus YNL250W, strain rad50, active compounds read low 1 | S. cerevisiae deletion strains, locus YNL271C, strain bni1, active compounds read low 1 | S. cerevisiae deletion strains, locus YNL298W, strain CLA4, active compounds read low 0.987 | S. cerevisiae deletion strains, locus YNL307C, strain MCK1, active compounds read low 0.994 | S. cerevisiae deletion strains, locus YNR052C, strain pop2, active compounds read low 0.979 | S. cerevisiae deletion strains, locus YOL012C, strain htz1 1.33 | S. cerevisiae deletion strains, locus YOL147C, strain pex11, active compounds read low 0.992 | S. cerevisiae deletion strains, locus YOR061W, strain CKA2, active compounds read low 1.01 | S. cerevisiae deletion strains, locus YOR069W, strain VPS5, active compounds read low 0.999 | S. cerevisiae deletion strains, locus YOR136W, strain idh2, active compounds read low 1.01 | S. cerevisiae deletion strains, locus YOR144C, strain elg1, active compounds read low 0.99 | S. cerevisiae deletion strains, locus YOR184W, strain ser1, active compounds read low 1.01 | S. cerevisiae deletion strains, locus YOR316C, strain cot1, active compounds read low 0.992 | S. cerevisiae deletion strains, locus YPL241C, strain CIN2, active compounds read low 1.01 | S. cerevisiae deletion strains, locus YPR119W, strain clb2, active compounds read low 0.998 | S. cerevisiae deletion strains, locus YPR141C, strain kar3, active compounds read low 1 | S. cerevisiae deletion strains, locus YPR163C, strain tif3, active compounds read low 1 | S. cerevisiae deletion strains, locus YPR167C, strain met16, active compounds read low 1 | S. cerevisiae deletion strains, strain wtn01, active compounds read low 0.992 | S. cerevisiae strains, strain wild type, active compounds read low 1.01

Reference: PubChem BioAssay AID1159580 (chemical genetic matrix, 2015)
